Assay outcomes as filed in PubChem.
Nrf2 ARE act: activates Nrf2 signaling; AREc32 ARE-luciferase reporter (MCF7-derived line), luminescence, 24 h; Potency, µM (series often up to 46.1 µM), inactives show top-dose activation, usual class: activators; 410,000 compounds, 0.31% hits; AID 624171; further: potency means the concentration at half of the fitted maximal effect; % of control where 0% means no effect; nearly all actives have a fitted effect of over 65% in size
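For detection, Steady-Glo was added and plates sat 30 min at RT; before that, AREc32_Fluc cells grown overnight in OPTI-MEM/5% FBS had been treated with 23 nL compound for 24 hr at 37 deg C.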
uPA surface inh: inhibitors of cell surface uPA generation | cell surface uPA generation assay, qHTS | Potency, µM (titrated, usually from 38.3 µM), inactives show at the top dose activity change, negative = inhibition, hits mostly inhibitors | 330,000 compounds, 0.31% hits | AID 540303; active means well fitted inhibition curve with a large enough effect; inconclusive means small, poorly fitted or top-dose-only effect; inactive means no such curve, though single readings can be large or run the other way; tested in mouse RAW 264.7 cells; further: potency means the concentration at half of the fitted maximal effect; on the % scale 0 is the no-effect control and ±100 the full control effect; nearly all actives have a fitted effect of over 55% in size
12-LOX inh: inhibitors of human 12S-lipoxygenase ALOX12. P18054. purified 12hLO, xylenol orange hydroperoxide absorbance. Potency, µM (titrated, usually from 108 µM), without a hit: top-dose activity change, negative = inhibition, most hits filed as inhibitors. 580,000 compounds, 1.1% hits. AID 1671190; further: potency means the concentration at half of the fitted maximal effect; on the % scale 0 is the no-effect control and ±100 the full control effect
Target sequence (P18054 whole entry, looked up): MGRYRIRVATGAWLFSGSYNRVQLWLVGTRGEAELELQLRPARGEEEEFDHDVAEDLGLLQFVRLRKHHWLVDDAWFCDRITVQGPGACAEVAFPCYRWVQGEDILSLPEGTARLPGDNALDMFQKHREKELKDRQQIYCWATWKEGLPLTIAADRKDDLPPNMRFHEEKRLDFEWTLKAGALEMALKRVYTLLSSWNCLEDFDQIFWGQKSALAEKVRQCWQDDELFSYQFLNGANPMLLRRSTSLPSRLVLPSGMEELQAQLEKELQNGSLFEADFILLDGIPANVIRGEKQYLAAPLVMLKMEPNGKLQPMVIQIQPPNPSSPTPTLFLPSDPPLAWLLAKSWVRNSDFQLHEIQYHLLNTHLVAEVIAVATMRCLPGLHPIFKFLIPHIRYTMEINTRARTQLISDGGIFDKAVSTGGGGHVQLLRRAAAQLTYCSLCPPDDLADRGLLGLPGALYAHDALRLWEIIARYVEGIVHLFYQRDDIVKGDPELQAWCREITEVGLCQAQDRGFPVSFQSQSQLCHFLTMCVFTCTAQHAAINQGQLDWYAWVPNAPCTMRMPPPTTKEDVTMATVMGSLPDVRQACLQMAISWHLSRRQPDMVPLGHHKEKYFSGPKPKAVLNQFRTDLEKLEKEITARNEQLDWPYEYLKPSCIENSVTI
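Purified human 12hLO (150 nM final) in 25 mM Hepes, 0.01% Triton X-100, pH 7.0 was preincubated 15 min at room temperature with compound. Then 40 uM arachidonic acid was added, 30 min. Hydroperoxide was read by Fe-XO absorbance ratio 573/405 nm.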
IL-2 act: activates IL-2 in a cell-based reporter assay | IL-2 activation reporter assay, cell-based qHTS; stimulated with anti-CD3/CD4/CD28 beads; in transgenic mouse T cells | activation, % (series mostly up to about 46 µM) | 360,000 compounds, 0.065% hits | AID 652025; in the data active means activation above about 50%; inconclusive means mostly about 30% to 49%; further: 0% is about no effect
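Screening format: compound pinned onto unstimulated transgenic mouse T cells, 60 min incubation, then anti-CD3/anti-CD4/anti-CD28 bead stimulation for 18 hours at 37 degrees C, followed by EGFP and DsRed detection.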
a7 integrin act: integrin-mediated muscular dystrophy alleviation activation; 350,000 compounds, 0.064% hits; Potency, µM (doses to about 38.3 µM), without a hit: top-dose activation, actives largely listed as activators; AID 624291; alpha7betagal myoblasts, beta-gal FDG fluorescence, 48 h;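 further: potency means the concentration at half of the fitted maximal effect; 100% = response of the positive control SU9516; nearly all actives have a fitted effect of over 60% in size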
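alpha7betagal+/- myoblasts (passage 13, 250/well) treated 48 h at 37C with compounds at 1:260 dilution of DMSO stock. Lysed, then beta-galactosidase activity read as FDG fluorescence (ex 480/em 540) after 30 min, with pre-read for autofluorescence.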
An asterisk follows results filed as active; u = inconclusive; x = no result shown; [ ] = dose if it differs, or a comment. An excerpt weighted towards active compounds, which were near 1.5% of everything screened. Unless noted, the call rests on the fitted dose curve; in most records, active means well fitted curve in the direction sought with a large enough effect; inconclusive means small, poorly fitted or top-dose-only effect, or another doubt; inactive means no such curve, though single readings can be large; an effect the other way counts as inactive or inconclusive.

SMILES	Nrf2 ARE act	uPA surface inh	12-LOX inh	IL-2 act	a7 integrin act
CCOC(=O)c1nnn(-c2ccccc2)c1C	-0.5%	-12.1%	0.0%	-2.0	14.6%
Cc1cc(C)n2nc(N)nc2n1	-0.2%	5.1%	10.3%	3.8	5.6%
CCc1c(O)nc(SC2CC(=O)N(c3ccccc3)C2=O)[nH]c1=O (configuration not stated)	-0.4%	1.8%	10µM*	0.0	-1.8%
O=C1NC(=S)S/C1=C\c1cc(Cl)ccc1Cl	2.6%	-5.7%	7.94µM*	-4.5	39.6%
CCOC(=O)c1ccc(N2C(=O)c3n[nH]c(-c4ccco4)c3C2c2cccc([N+](=O)[O-])c2)cc1 (configuration not stated)	-0.2%	u	31.6µM*	-4.7	-63.8%
S=c1[nH]nc(COc2ccccc2)n1/N=C/c1ccncc1	-0.4%	-6.0%	-7.8%	-2.6	5.3%
Cc1cc(C)nc(SCC(=O)c2ccc(O)c(O)c2)n1	4.2%	u	8.91µM*	0.1	-3.7%
Cc1cccc2c(=O)c(-c3ccccc3)c(NC(=O)c3cccs3)oc12	x	x	-28.3%	x	x
CCOC(=O)C1=C(O)/C(=C/c2cn(CC(=O)N3CCCC3)c3ccccc23)SC1=Nc1ccccc1	0.7%	4.3%	x	218.8*	-32.6%
CCCCCCCCN1C(=O)[C@H](CC(=O)NCc2ccc(C)o2)C[C@@]2(C(=O)OC)CC(C)(C)CC=C12	x	x	39.8µM*	2.2	x
CO[C@@H]1CCOC[C@H]1NS(=O)(=O)c1cc(F)ccc1C	x	x	12.7%	x	x
COC(=O)c1c(NC(=O)/C=C/c2ccco2)sc2c1CCC2	1.41µM*	-2.7%	u	12.7	2.2%
CC(C)Oc1ccc(OCCn2c(=S)[nH]c3c(N)ncnc32)cc1	0.4%	-8.1%	44.7µM*	0.4	-10.2%
COc1ccccc1CNC(=O)Cn1ccc2cc(Cl)ccc21	x	x	1.5%	x	x
Cc1c2c(nc3ccccc13)CCSC2	x	x	4.47µM*	x	x
COc1ccnc(-c2nnc3ccc(N4CCc5ccccc5CC4)nn23)c1	x	x	50.1µM*	x	x
COc1cc(C2Nc3cccc4cccc(c34)N2)ccc1O	0.6%	1.5%	u	0.5	-43.7%
O=C(N/N=C/c1ccc([N+](=O)[O-])s1)c1ccccc1	-1.7%	-20.9%	12.5%	-1.4	-25.3%
COc1ccc(OC)c(-c2nnc(-c3ccc(C)o3)o2)c1	11.2µM*	-4.9%	-4.4%	-1.0	-32.1%
CC[Si](C)(CC)COC(=O)CCC[N+](C)(C)C	x	x	28.2µM*	x	x
COC(=O)c1ccc(COc2ccccc2/C=C/C(=O)c2ccc(OCC(=O)O)cc2)cc1	17.8µM*	-1.7%	-13.8%	0.2	-40.5%
CN(CC1CCOCC1)C(=O)Nc1ccccc1C(F)(F)F	x	x	11.7%	x	x
C=CCNC(=S)NC(=O)c1ccc(C)c(Br)c1	5.3%	-2.2%	35.5µM*	0.4	26.2%
CN(C)c1ncccc1CNC(=O)c1ccc2c(c1)CCC(=O)N2	x	x	18.9%	x	x
COCCNC(=O)CSc1cc(C)c2cc(C)cc(C)c2n1	x	x	42.6%	x	x
SMILES	Nrf2 ARE act	uPA surface inh	12-LOX inh	IL-2 act	a7 integrin act
COCCn1nc2n(c1=O)CCN(C(=O)Cc1ccc(OC)c(OC)c1)CC2	x	x	10.1%	x	x
O=S(=O)(NNC(=S)Nc1ccc(S(=O)(=O)Nc2ncccn2)cc1)c1ccc(Br)cc1	0.3%	-4.5%	-41.5%	-3.2	-12.9%
CC(C)c1ccc(CNc2nc(NCC3CC3)nc3ccsc23)cc1	-0.3%[9.22 µM]	x	50.1µM*	-0.9	x
Cc1ccc(NS(=O)(=O)c2ccc(C(=O)NNC(=O)c3ccccc3O)cc2)cc1	-0.7%	-10.7%	44.7µM*	3.9	-12.4%
CCOC(=O)c1[nH]c2ccc(C)cc2c1NC(C)=O	x	x	-21.3%	x	x
Cc1nn(-c2ccc(F)cc2)c(C)c1[C@@H]1C=C[C@@H](NC(=O)CC(C)(C)CC(=O)O)C1	x	x	20µM*	x	x
CC(C)(C)NC(=O)C12CC3CC(CC(Cl)(C3)C1)C2	0.5%	4.7%	1.0%	-2.6	9.8%
CN1CC(=O)N2C(c3ccc(Cl)cc3)c3[nH]c4ccccc4c3C[C@H]2C1=O (some centres not stated)	7.0%	5.62µM*	114.9%	1.8	-75.9%
CCOc1ccc(S(=O)(=O)NCc2ccco2)c2ccccc12	12.6µM*	3.4%	-28.9%	-1.8	-10.9%
COc1cccc(C(=O)Nc2cccc(-c3ccc(N4CCOCC4)nn3)c2)c1	2.6%	10µM*	u	-3.9	-26.8%
CCc1ccc(OCC(=O)Nc2nc(-c3ccc(S(=O)(=O)N4CCOCC4)cc3)cs2)cc1	x	x	-4.7%	x	x
O=C(NCCc1ccc(Cl)cc1)c1ccc2c(=O)[nH]c3c(C(=O)NCC4CCCO4)sc(=S)n3c2c1 (configuration not stated)	x	x	50.1µM*	x	x
O=C(O)C1CCN(S(=O)(=O)c2cc(Cl)cc(Cl)c2)CC1	x	x	8.3%	x	x
CCCCn1c(Br)nc2c1c(=O)[nH]c(=O)n2C	x	x	16.3%	x	x
Clc1ccc(N=c2ssnc2Cl)cc1	7.1%	-4.7%	u	-0.6	-3.9%
COc1ccccc1C(=O)N1CCCCCC1CN1CCOCC1 (configuration not stated)	x	x	18.7%	x	x
Cc1ccc(NC(=S)/C(C#N)=C2/Nc3ccccc3S2)cc1	-5.0%	x	12.6µM*	-1.9	-16.7%
O=C(c1cccc2ccccc12)N1CCN(Cc2ccccc2F)CC1	-0.7%	1.7%	-26.0%	-0.4	4.4%
Cc1nn2c3ccccc3nc2c2ccccc12	7.94µM*	-4.2%	-21.8%	-1.7	-13.8%
C=CCNC(=O)C(C#N)c1nc2ccccc2nc1N1CCN(Cc2ccccc2)CC1 (configuration not stated)	0.1%	-1.1%	x	66.5*	-4.4%
CCOC(=O)C1=C(C)OC(N)=C(C#N)C1c1ccccc1 (configuration not stated)	-0.3%	-12.2%	-18.1%	2.5	-1.9%
C(=N\Nc1ccccc1)/c1ccc(N2CCOCC2)cc1	0.5%	-19.7%	14.1µM*	-0.1	-17.3%
CC(C)(C)N/N=C/c1cc(Cl)cc([N+](=O)[O-])c1O	2.9%	-0.7%	15.8µM*	0.6	7.5%
COc1ccc(/C=N/NC(=O)CCSc2nc3ccccc3s2)cc1	-0.7%	3.98µM*	-9.4%	-3.1	-9.1%
Cc1cc(C)cc(NC(=S)NCc2ccc3[nH]c4c(c3c2)CCCC4)c1	-2.6%	7.8%	39.8µM*	0.0	-41.4%
